# Results as given in PubChem BioAssay (NCATS).
# Inconclusive results are not listed. A call without a number means that no potency is given here. Values without a mark were called inactive. Calls of active or inactive are those of the source. Calls come from the whole dose curve; as a rule, active = well fitted inhibition curve with a large enough effect; inconclusive = small, poorly fitted or top-dose-only effect; inactive = flat fitted curve, though single readings scatter.
# Molecular target: Glutathione peroxidase 1 (Homo sapiens) (UniProt P07203)
# Sequence (P07203 whole entry, looked up): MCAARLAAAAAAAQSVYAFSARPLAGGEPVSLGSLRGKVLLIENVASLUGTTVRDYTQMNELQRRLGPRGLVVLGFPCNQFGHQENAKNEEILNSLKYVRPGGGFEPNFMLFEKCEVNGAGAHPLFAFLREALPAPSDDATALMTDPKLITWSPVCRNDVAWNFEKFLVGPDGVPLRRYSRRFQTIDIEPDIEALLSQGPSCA
# Assay: Primary qHTS Assay for Inhibitors of Recombinant Selenoprotein Glutathione Peroxidase 1 (GPX1) (AID 1845191)
# Conditions: recombinant GPX1, GR-coupled NADPH fluorescence, 15 min; series mostly up to 48.8 µM
# In short: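 GR-coupled assay: compounds preincubated 30 min at room temperature with GPX1, then reaction started with CHP; final 10 nM GPX1, 1 mM GSH, 0.5 mM CHP, 0.5 mM NADPH, 100 nM GR, 0.01% BSA, pH 7.5 Tris buffer. NADPH fluorescence (340/450 nm) read at 0 and 15 min.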
# Note: nearly all actives have a fitted effect of over 65% in size.
row,SMILES,Potency
1,Cc1cccc2c1CC[C@H](CN1CCC(c3c(Cl)cccc3Cl)CC1)C[C@@H]2O,inactive
2,CNC(=O)[C@H](Cc1ccccc1)NC(=O)[C@H](CC(C)C)[C@H](CSc1cccs1)C(=O)NO,inactive
3,CC1(C)CC(=O)c2c(C(F)(F)F)nn(-c3ccc(C(N)=O)c(NC4CCC(O)CC4)c3)c2C1 (stereo not drawn),inactive
4,Cc1csc(-c2nnc(Nc3ccc(Oc4ncccc4-c4ccnc(N)n4)cc3)c3ccccc23)c1,inactive
5,COC(=O)N1CCN(Cc2cccc(NC(=O)Nc3ccc(C)nc3)c2F)CC1,inactive

# Molecular target: Phospholipid hydroperoxide glutathione peroxidase GPX4 (Homo sapiens) (UniProt P36969)
# Sequence (P36969 whole entry, looked up): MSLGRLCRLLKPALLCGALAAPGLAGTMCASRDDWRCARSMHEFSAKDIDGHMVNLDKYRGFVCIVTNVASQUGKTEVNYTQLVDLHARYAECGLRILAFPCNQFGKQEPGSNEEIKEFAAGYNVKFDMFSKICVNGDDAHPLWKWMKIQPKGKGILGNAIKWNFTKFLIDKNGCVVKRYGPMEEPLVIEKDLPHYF
# Assay: Primary qHTS Assay for Inhibitors of Recombinant Selenoprotein Glutathione Peroxidase 4 (GPX4) (AID 1845192)
# Conditions: recombinant GPX4, GR-coupled NADPH fluorescence, 15 min; series mostly up to 50 µM
# In short: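 GR-coupled assay: recombinant GPX4 preincubated 30 min with compound at room temperature; final 200 nM GPX4, 1 mM GSH, 0.5 mM cumene hydroperoxide, 0.5 mM NADPH, 100 nM GR, 0.01% BSA, pH 7.5 Tris. NADPH fluorescence (340/450 nm) read at 0 and 15 min.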
SMILES,Potency,"activity change, negative = inhibition"
CC(=O)Nc1cccc(-n2c(=O)n(C3CC3)c(=O)c3c(Nc4ccc(I)cc4F)n(C)c(=O)c(C)c32)c1,inactive,–
Cc1cnc(CNC(=O)c2c(=O)c3ccc(N4CCCN(C)CC4)nc3n3c2sc2ccccc23)cn1,–,-0.552% [at 9.73 µM]
CCN(CCO)CCCOc1ccc2c(Nc3cc(CC(=O)Nc4cccc(F)c4)[nH]n3)ncnc2c1,inactive,–
C[C@@H](NC(=O)c1ncnc(N)c1Cl)c1ncc(C(=O)Nc2cc(C(F)(F)F)c(Cl)cn2)s1,inactive,–
CCC(=O)N1CCN(c2ccc(-n3c(=O)ccc4cnc5ccc(-c6cnc7ccccc7c6)cc5c43)cc2C(F)(F)F)CC1,inactive,–
CNC(=O)c1ccc2c(C(=Nc3cccc(CN(C)C)c3)c3ccccc3)c(O)[nH]c2c1,inactive,–
O=C(CO)N1CCC(c2[nH]nc(-c3ccc(Cl)cc3)c2-c2ccncn2)CC1,inactive,–
NC1(C(=O)N[C@@H](CCO)c2ccc(Cl)cc2)CCN(c2ncnc3[nH]ccc23)CC1,inactive,–
O=C1C(c2c(O)[nH]c3ccccc23)=Nc2ccccc21,inactive,–
Cc1cc2nc3c(=O)[nH]c(=O)nc-3n(CC(O)C(O)C(O)CO)c2cc1C (stereo not drawn),inactive,–
CCc1cccc(CC)c1NC(=O)N1Cc2[nH]nc(NC(=O)c3ccc(N4CCN(C)CC4)cc3)c2C1,inactive,–
CN(C)CCCNC(=O)c1ccc(-c2cc(O)c3ncccc3c2)cc1,inactive,–
CC(C)(CO)[C@@H](O)C(=O)NCCC(=O)O,inactive,–
COc1ccc(-c2cc3nccn3c(Nc3ncccc3C(N)=O)n2)cc1OC,inactive,–
Cc1ccc2c(c1)C(=O)[C@]1(O)CCN(c3ccccc3)C1=N2,inactive,–
CC1=C(C(=O)Nc2cc3cn[nH]c3cc2F)C(c2ccc(C(F)(F)F)cc2)CC(=O)N1 (stereo not drawn),inactive,–
C=CCc1cccc(C=NNC(=O)CN2CCN(Cc3ccccc3)CC2)c1O,inactive,–

SMILES,Potency,"activity change, negative = inhibition"
CCN1C[C@H](C)n2c(c(O)c3c(=O)n(Cc4ccc(F)c(Cl)c4)nc(C(=O)NC)c32)C1=O,inactive,–
Cc1cc2c(cc1C1(c3ccc(C(=O)O)cn3)CC1)C(C)(C)CCC2(C)C,inactive,–
CC(C)CNc1ccnc(NCc2csc(-c3ccccc3)n2)n1,inactive,–
NS(=O)(=O)c1cc(Cl)c(Cl)c(S(N)(=O)=O)c1,inactive,–
COc1cc2ncnc(Nc3cc(Br)c(O)c(Br)c3)c2cc1OC,inactive,–
CN[C@@H](C)[C@H]1[C@H](O)C[C@@]2(C)[C@@H]3CC[C@H]4C(C)(C)[C@@H](NC)CC[C@@]45C[C@@]35CC[C@]12C,–,-4.33% [at 9.73 µM]
Cn1c(=O)c(-c2c(Cl)cccc2Cl)cc2cnc(Nc3cccc(C(=O)O)c3)nc21,inactive,–
Cc1cnc(Nc2cccc(CN3CCOCC3)c2)nc1Nc1cccc(S(=O)(=O)NC(C)(C)C)c1,inactive,–
c1cc(OCCN2CCCCC2)cc(-c2n[nH]c3ccc(-c4ncn[nH]4)cc23)c1,inactive,–
O[C@@H](COc1cccc2ncccc12)CN1CCN(C2c3ccccc3[C@@H]3[C@H](c4ccccc42)C3(F)F)CC1 (stereo partly drawn),inactive,–
CNc1nc(Nc2ccc(C(=O)N3CCOCC3)cc2OC)ncc1Cl,inactive,–
Cc1cccc2c1CC[C@H](CN1CCC(c3c(Cl)cccc3Cl)CC1)C[C@@H]2O,inactive,–
CNC(=O)[C@H](Cc1ccccc1)NC(=O)[C@H](CC(C)C)[C@H](CSc1cccs1)C(=O)NO,inactive,–
CC1(C)CC(=O)c2c(C(F)(F)F)nn(-c3ccc(C(N)=O)c(NC4CCC(O)CC4)c3)c2C1 (stereo not drawn),inactive,–
Cc1csc(-c2nnc(Nc3ccc(Oc4ncccc4-c4ccnc(N)n4)cc3)c3ccccc23)c1,inactive,–
COC(=O)N1CCN(Cc2cccc(NC(=O)Nc3ccc(C)nc3)c2F)CC1,inactive,–
